Screens: PubChem, The Scripps Research Institute Molecular Screening Center
Most compounds without a hit are left out; they make up all but 1.1% or so of the library.
MOR-DOR ag-1 – agonists of OPRM1-OPRD1 heterodimerization, primary screen, cell-based, luminescence. 340,000 tested, 0.3% active. activation, % at 9.3 µM. cells; in the data active = activation above about 18%
MOR-DOR inv ag-1 – inverse agonists of MOR-DOR heterodimerization, primary screen, cell-based, luminescence. Mu-type opioid receptor (Homo sapiens) + Delta-type opioid receptor (Homo sapiens), …. 340,000 tested, 0.21% active. inhibition, % at 9.3 µM. AID 504357, 2011. cell-based MOR-DOR heterodimer luminescence, inverse agonism; in the data active = inhibition above about 22%, passing the limit was not always enough
HTR5A inv ag – HTR5A inverse agonists in luminescence cell assay, primary screen, counter-screen for OPRM1-OPRD1 heterodimer inverse agonist project, full-deck HTS; 5-hydroxytryptamine receptor 5A (Homo sapiens), P47898; HTR5A cell line, inverse agonism; inhibition, % at 9.3 µM; 340,000 tested, 0.083% active; AID 504634, 2011; in the data active = inhibition mostly above about 23%, no sharp cut-off; inactive = mostly below about 18%
Target sequence (P47898 whole entry, looked up): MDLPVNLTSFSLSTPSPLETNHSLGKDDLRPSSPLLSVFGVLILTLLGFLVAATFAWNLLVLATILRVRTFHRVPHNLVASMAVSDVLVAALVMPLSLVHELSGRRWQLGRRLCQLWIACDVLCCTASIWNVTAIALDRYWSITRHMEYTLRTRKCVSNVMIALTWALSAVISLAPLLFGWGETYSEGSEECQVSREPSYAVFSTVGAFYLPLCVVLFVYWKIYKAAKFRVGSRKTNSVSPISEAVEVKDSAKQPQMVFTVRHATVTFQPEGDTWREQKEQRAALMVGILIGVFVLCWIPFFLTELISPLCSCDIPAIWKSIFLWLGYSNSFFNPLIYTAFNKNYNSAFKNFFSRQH
HTR5A ag – HTR5A agonists in luminescence cell assay, primary screen, counter-screen for OPRM1-OPRD1 heterodimer agonist project, full-deck HTS | cell-based | activation, % at 9.3 µM | 340,000 tested, 0.61% active | 5-hydroxytryptamine receptor 5A (Homo sapiens), P47898; in the data active = activation mostly above about 9.5%, no sharp cut-off; inactive = mostly below about 7.6%
MOR-DOR inv ag-2 – inverse agonists of MOR-DOR heterodimerization, counter-screen for HTR5A inverse agonist project, cell-based, luminescence; U2OS counter-screen cells, complementation luminescence; shares compounds with HTR5A inv ag; 190 tested, under 10 active; inhibition, % at 9.3 µM
HTR5A inv conf – HTR5A inverse agonists, retest of hits, confirmation, cell-based, luminescence | shares compounds with HTR5A inv ag | 190 tested, under 10 active | HTR5A-expressing cells, inverse agonism | inhibition, % at 9.3 µM
MOR-DOR ag-2 – OPRM1-OPRD1 heterodimerization promoters, counter-screen for HTR5A agonist project, cell-based, luminescence | shares compounds with HTR5A ag | U2OS counter-screen cells, complementation luminescence, 3 h | activation, % at 9.3 µM | 800 tested, 13% active | AID 504913, 2011; in the data active = activation above about 18%
HTR5A ag confirm – HTR5A agonists, retest of hits, confirmation, cell-based, luminescence | 800 tested, 17% active | AID 504915, 2011 | shares compounds with HTR5A ag | HTR5A agonist cell assay | activation, % at 9.3 µM; in the data active = activation above about 17%
Large screens that a line does not name were inactive (follow-up assays come after a bar, where shown). Unless noted, no rule for the calls is given here.

Cc1cccc(-c2nc3ccc(C(=O)N4CCC5(CC4)OCCO5)cc3nc2-c2cccc(C)c2)c1	none
CN1C[C@H](CO)C=C2c3cccc4[nH]cc(c34)C[C@H]21	HTR5A ag 60 | MOR-DOR ag-2 inactive | HTR5A ag confirm inactive
CCN(CC)c1ccc(N=Cc2c(O)n(-c3ccccc3C)c(=O)[nH]c2=O)cc1	HTR5A ag 18 | MOR-DOR ag-2 inactive | HTR5A ag confirm inactive
CN1C[C@H](CO)C[C@@H]2c3cccc4[nH]cc(c34)C[C@H]21	HTR5A ag 16 | MOR-DOR ag-2 inactive | HTR5A ag confirm 23
CN1CCC(c2c[nH]c3ccccc23)C1 (configuration not stated)	HTR5A ag 29 | MOR-DOR ag-2 23 | HTR5A ag confirm inactive
CC(C)C[C@H]1C(=O)N2CCC[C@H]2[C@]2(O)O[C@](NC(=O)[C@@H]3C=C4c5cccc6[nH]cc(c56)C[C@H]4N(C)C3)(C(C)C)C(=O)N12	none
COc1ccc2[nH]cc(CCN(C)C)c2c1	none (no result: HTR5A inv ag, HTR5A ag)
N#Cc1c(Br)n(C2OC(CO)C(O)C2O)c2ncnc(N)c12 (configuration not stated)	HTR5A ag 81 | MOR-DOR ag-2 32 | HTR5A ag confirm 24
Cc1[nH]c2ccc(OCc3ccccc3)cc2c1CCN	none
CCCN(CCC)C1CCc2cccc(O)c2C1 (configuration not stated)	HTR5A ag 46 | MOR-DOR ag-2 inactive | HTR5A ag confirm 56
COC(=O)C1=C(c2ccc(F)cc2F)C[C@@H]2CC[C@H]1N2C(=O)NCc1ccc2c(c1)OCO2	HTR5A ag 21 | MOR-DOR ag-2 inactive | HTR5A ag confirm inactive
CN(C)C(=O)O/N=C(\N)COc1ccc(C(C)(C)C)cc1	HTR5A ag 29 | MOR-DOR ag-2 inactive | HTR5A ag confirm inactive
CCCN(CCC)[C@@H]1CCc2cccc(O)c2C1	HTR5A ag 43 | MOR-DOR ag-2 inactive | HTR5A ag confirm 67
C=C(C)[C@@]12OC3(c4ccccc4)O[C@@H]1C1[C@@H]4O[C@]4(CO)[C@@H](O)[C@]4(O)C(=O)C(C)=C[C@H]4[C@@]1(O3)[C@H](C)[C@H]2OC(=O)/C=C/C=C/c1ccccc1 (some centres not stated)	HTR5A ag 33 | MOR-DOR ag-2 inactive | HTR5A ag confirm inactive
COC(=O)C1=C(c2cccc(OCc3ccccc3)c2)C[C@@H]2CC[C@H]1N2C(=O)NCc1ccc(Cl)cc1	none
OCCNCCc1c[nH]c2ccc(OCc3ccccc3)cc12	none
c1ccc2c(CCNC3CCCCC3)c[nH]c2c1	HTR5A ag 25 | MOR-DOR ag-2 inactive | HTR5A ag confirm 36
CC1CCC(C(C)C)C(OC(=O)Cn2c(COc3ccccc3)[n+](C)c3ccccc32)C1 (configuration not stated)	HTR5A ag 15 | MOR-DOR ag-2 inactive | HTR5A ag confirm inactive
COC(=O)C1C2c3ccccc3C(c3ccccc32)C1C(=O)OC (configuration not stated)	none
CC(Cc1ccsc1)NCc1cn[nH]c1-c1ccc(F)cc1F (configuration not stated)	none
NNC(=O)c1nc[nH]c1C(=O)Nc1ccc(Cl)cc1C(=O)c1ccccc1	none
Nc1ccc(C2(c3ccc(N)cc3)c3ccccc3-c3ccccc32)cc1	HTR5A ag 44 | MOR-DOR ag-2 23 | HTR5A ag confirm 27
C=CCCC1(CC)C(=O)NC(=S)NC1=O	none
COC(=O)C1=C(c2ccc(C(C)=O)cc2)C[C@@H]2CC[C@H]1N2C(=O)NCCOc1ccccc1Cl	none
COP(=S)(OC)SCn1nnc2ccccc2c1=O	none
CCC(CO)(C(=O)OC1CC2CCC(C1)N2C)c1ccccc1 (configuration not stated)	HTR5A ag 16 | MOR-DOR ag-2 inactive | HTR5A ag confirm inactive
OCC(Br)CBr (configuration not stated)	none
O=C(C1CC(c2ccccc2O)=NO1)N1CCC2(CC1)OCCO2 (configuration not stated)	none
CCC1(CC)C(=O)N(C)C(=O)NC1=NC	none
COc1ccc2c(CCN)c[nH]c2c1	HTR5A ag 32 | MOR-DOR ag-2 inactive | HTR5A ag confirm inactive
Cc1ccc(OCCSC2=NN2c2cc(C)nc(N)n2)cc1	none
Cc1[nH]c2ccc(O)cc2c1CCN	HTR5A ag 40 | MOR-DOR ag-2 inactive | HTR5A ag confirm 50
COc1ccc(CNC(=O)C(NC(C)=O)C(C)C)cc1OC (configuration not stated)	HTR5A inv ag 18 | MOR-DOR inv ag-2 inactive | HTR5A inv conf inactive
CC(C)(C)c1cc(OC(=O)Cc2ccccc2)ccc1O	none
CCCN1CC[C@@H]2c3cc(O)ccc3CC[C@@H]21	none
CCC(CO)NC(=O)C1C=C2c3cccc4[nH]cc(c34)CC2N(C)C1 (configuration not stated)	HTR5A ag 75 | MOR-DOR ag-2 inactive | HTR5A ag confirm 88
Cc1cc(O)c2c(c1)OC(C)(C)C1=C2CC(C)CC1 (configuration not stated)	HTR5A ag 15 | MOR-DOR ag-2 inactive | HTR5A ag confirm inactive
O=c1[nH]c(O)c(N=Nc2cc([N+](=O)[O-])ccc2O)c(=O)[nH]1	HTR5A inv ag 28 | MOR-DOR inv ag-2 inactive | HTR5A inv conf inactive
CCOC(=O)CC1=C(C(=O)OCC)C2(C(=O)N1CC(=O)OC)C(C#N)=C(N)Oc1ccccc12 (configuration not stated)	none
Brc1ccc(CN2CCNCC2)s1	none
CC(N)Cc1c[nH]c2ccc(O)cc12 (configuration not stated)	HTR5A ag 35 | MOR-DOR ag-2 inactive | HTR5A ag confirm 60
CC(Cc1ccccc1)/[N+]([O-])=C\c1ccc(C(F)(F)F)cc1 (configuration not stated)	none
CN1c2ccc([N+](=O)[O-])cc2CC2(C(=O)NC(=O)N(c3ccc(Br)cc3)C2=O)C1c1ccccc1 (configuration not stated)	none
O=C(CN1CCCCC1)c1ccc(OC(F)F)cc1	none
